# Screens from PubChem BioAssay.
# Shown are actives, neighbours in structure and some others; about 2.2% of the full set was active somewhere.
# HIF-2a inh – blocks HIF-2a reporter activity. 786-0 RCC cells HIF-2a reporter, luciferase luminescence, overnight. inhibition, % at 18.8 µM. 360,000 tested, 0.72% active. AID 624352;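 active means inhibition of the luminescence signal of 40% or more relative to plate controls, in a single-dose primary screen at 18.75 µM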
# hiPSC survival – enhancers of human iPSC single-cell survival. hiPSC single-cell survival, ATPlite luminescence; 100% = ROCK inhibitor wells, 0% = DMSO. survival enhancement, % at 20 µM. 360,000 tested, 0.044% active. AID 602274; in the data active means survival enhancement above about 18%;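 further: cells exposed to compounds for 16 hours before the ATP read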
# PPC-1+TRAIL kill – PPC-1 cancer cell killing with TRAIL present | AID 1443 | 220,000 tested, 0.41% active | cell killing (% activity), % at 4 µM or 5 µM | PPC-1 cells + TRAIL, ATPLite viability luminescence;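 active means cell killing above 50% in the first pass at 4 µM, then a duplicate retest at 5 µM averaging 50% or more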;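 further: plate controls were cells with TRAIL plus DMSO for no effect and medium-only wells lacking cells for full effect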
# C8 TRAIL sens – caspase-8 TRAIL sensitization; 360,000 tested, 1% active; NB7+C8 cells + TRAIL, ATPlite viability luminescence; inhibition (viability loss, TRAIL sensitization), % at 10 µM;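 active means compounds causing at least 50% loss of cell viability in the single-dose screen, relative to plate controls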
# KKLEB cytotox – counter-screen for CF NF-kB inhibitors: cytotoxicity | KKLEB CF airway cells viability, ATPlite luminescence, overnight; stronger effect = lower value; cells stimulated with P. aeruginosa culture filtrate | activity change (cytotoxicity), % at 5 µM | 360,000 tested, 0.36% active | AID 602141;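 active means corrected activity change at or below -50% at 5 µM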
# CF NFkB block – blocks PAF-induced NF-kB reporter in cystic fibrosis cells; KKLEB NF-kB-GFP reporter, GFP fluorescence overnight; 360,000 tested, 0.86% active; inhibition, % at 5 µM;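 active means at least 50% inhibition at 5 µM, scaled per plate between neutral and stimulator controls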;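 further: PAF is a Pseudomonas aeruginosa culture filtrate used as stimulus; plate controls were PAF-stimulated DMSO wells for no effect and unstimulated DMSO wells for full effect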
# CF NFkB inh conf – CF NF-kB inhibition confirmation, single concentration; KKLEB CF airway cells, PAF-induced NF-kB-GFP fluorescence, overnight; inhibition, % at 5 µM; AID 602472; shares compounds with CF NFkB block; 1,300 tested, 64% active; in the data active means inhibition above about 40%;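 further: stimulus PAF is a Pseudomonas aeruginosa filtrate and not platelet activating factor; plate controls were DMSO wells with stimulus for no effect and unstimulated DMSO wells for full effect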
# Active calls of the source: *; / = not tested or not shown.
SMILES,HIF-2a inh,hiPSC survival,PPC-1+TRAIL kill,C8 TRAIL sens,KKLEB cytotox,CF NFkB block,CF NFkB inh conf
COc1cc(Br)c(C(=O)c2nccc3cc(OC)c(OC)cc23)cc1OC,25,0,/,5,-14,60*,14
O=C(C(=O)N1CCCC1)c1c[nH]c2ccccc12,-6,0,/,10,-8,-8,/
O=C1NC(=S)N/C1=C\c1cccnc1,18,0,3,2,-2,54*,64*
Cn1cc([N+](=O)[O-])c(C(=O)Nc2sc3c(c2C#N)CCC3)n1,-12,0,/,33,-14,58*,-82
NS(=O)(=O)c1ccc(CCNC(=O)c2ccc(C#CC3(O)CCCCC3)cc2)cc1,-14,3,22,3,3,81*,80*
Cc1ccc(SCC(=O)N(C)CC(=O)Nc2cccc(F)c2)c(C)c1,-24,0,/,5,-20,6,/
NC(=O)c1nc(-c2cccs2)nc2c1[nH]c(=O)n2-c1ccc(F)cc1,6,-1,-6,8,-42,53*,2
CC(=O)C1=C(O)C(=Cc2ccccc2)OC1=O,-16,-2,/,21,0,-1,/
COCCN(C(=O)CCc1nnc(Cc2c[nH]c3ccccc23)o1)C(C)C,12,0,/,-19,0,7,/
O=C(NCc1cccnc1)c1ccc(Cn2c(=S)[nH]c3ccc(Br)cc3c2=O)cc1,11,0,20,-18,-42,52*,38
Oc1cccc2ccc(N3CCOCC3)nc12,3,0,/,-9,6,6,/
CC(=O)N/N=C/c1c(C)[nH]n(-c2ccccc2)c1=O,20,-1,-2,-2,-5,3,/
O=[N+]([O-])c1cc(S(=O)(=O)NCCN2CCOCC2)ccc1Sc1nnnn1-c1ccccc1,11,-3,-5,17,-3,73*,19
COc1cc(OC)c(C(=O)OCC(=O)NC23CC4CC(CC(C4)C2)C3)cc1OC,2,0,/,-3,-13,-12,/
O=C(O)/C=C/c1ccc2c(-c3ccccc3)onc2c1,4,0,9,-8,-16,59*,74*
Cc1ccc(N(C)S(=O)(=O)c2cccc(C(=O)OCC(=O)c3c(N)n(C)c(=O)n(C)c3=O)c2)cc1,16,-1,/,0,-18,-5,/
CC1CC(OC(=O)C2CCN(S(=O)(=O)c3ccc(F)cc3)CC2)C(=O)O1 (configuration not stated),18,0,/,-7,-19,26,/
COc1ccc(C(C)=O)cc1Cn1c(C)c(C(=O)NCc2ccc(C(C)C)cc2)sc1=O,6,0,/,-3,-10,-9,/
CCCSc1nnc(Sc2nnnn2-c2ccccc2)s1,37,-4,12,3,-35,56*,18
CCOc1cc(Br)c(Br)c(C=Nc2ccc(NC(C)=O)cc2)c1O,28,1,-2,-26,-1,69*,61*
CCCCCCc1cc2cc(C(=O)Nc3ccccc3OC)c(=O)oc2cc1O,9,-1,10,44,-42,54*,55*
O=c1[nH]c2ccccc2nc1NCc1ccccc1,-108,0,/,2,-6,14,/
CCC(=O)OC1(C(=O)CCl)[C@@H](C)C[C@H]2[C@@H]3CCC4=CC(=O)C=C[C@]4(C)[C@@]3(F)[C@@H](O)C[C@@]21C (some centres not stated),26,0,/,-4,-7,76*,18
O=C(NCCCCCCNC(=O)c1ccncc1)c1ccncc1,8,0,/,-2,-1,10,/
CC(C)NC(=O)CN1C(=O)c2ccccc2S1(=O)=O,4,-3,7,-10,2,3,/
SMILES,HIF-2a inh,hiPSC survival,PPC-1+TRAIL kill,C8 TRAIL sens,KKLEB cytotox,CF NFkB block,CF NFkB inh conf
COc1ccccc1NS(=O)(=O)c1cccc(C(=O)NCC(c2ccco2)N(C)C)c1 (configuration not stated),19,0,/,3,5,-6,/
O=C(Nc1ccc(NC(=O)c2ccccn2)cc1)C(=O)Nc1ccc2c(c1)OCCO2,-15,0,-7,-3,-47,55*,11
Cc1ccc(C(=O)Nc2cccc(C(F)(F)F)c2)cc1NC(=O)c1cnnc2ccccc12,2,-1,19,-10,-25,53*,52*
CC[C@]12c3[nH]c4cc(CCC(=O)N(C)C)ccc4c3CCN1C(=O)[C@@H](CC(=O)NCCCn1ccnc1)C[C@@H]2C(=O)N1CCN(C(=O)c2ccco2)CC1,5,1,/,-14,10,-25,/
O=C(COC(=O)c1ccc2ncsc2c1)Nc1ccc(OC(F)(F)F)cc1,-21,0,/,-17,6,52*,16
Cc1ccc(S(=O)(=O)N2[C@@H](c3ccc(C(C)(C)C)cc3)C(C(=O)O)=CC[C@H]2c2ccc(C(C)C)cc2)cc1,16,1,/,-3,12,62*,53*
COc1ccc(C(C(=O)NCC2CCCO2)N(Cc2cccs2)C(=O)c2snc(C(N)=O)c2N)cc1 (configuration not stated),2,0,/,9,-28,54*,50*
COc1cc(C(=O)c2cc3c(cc2C)OCO3)cc(OC)c1OC,5,0,/,10,-19,58*,82*
N/C(=N\OC(=O)c1cccc(C(F)(F)F)c1)c1cnccn1,-200,1,/,-15,2,-17,/
Cc1cc(NC(=O)CSc2nc(C(C)C)nc3sc(C)c(C)c23)no1,20,-1,2,-19,1,8,/
CCN1CCN(Cc2ccc(NC(=O)c3ccc(C)c(NC(=O)C[C@@H]4NC(=O)[C@H](Cc5ccccc5)NC4=O)c3)cc2C(F)(F)F)CC1,-8,2,14,-8,0,47,/
Cc1cn(CC(=O)N2CCN(c3ccccn3)CC2)c(=O)[nH]c1=O,-6,4,/,1,-21,-18,/
CSc1ccc(/C=C(\C#N)C(=O)NC2CCCCC2C)cc1 (configuration not stated),-2,0,-5,-6,-29,53*,17
Cc1noc(C(=O)NCc2ccccc2)c1Cl,-8,6,11,6,-7,4,/
COc1ccc(-c2cc(C(F)(F)F)nc(S(=O)(=O)CCC(=O)N3CCOCC3)n2)cc1,-7,-3,-2,-4,-36,79*,47*
